Measurements published in the supplement of paper PMC11732987, “Enantioselective OTUD7B fragment discovery through chemoproteomics screening and high-throughput optimisation” (Communications Chemistry, 2025).

These molecules were tested against COPS5 (UniProt Q92905) (assay: log2 ratio of Biotin-Ahx-Ub-VS probe labelling (fragment/DMSO); higher = less target engagement (more negative = stronger competition), active = hit call of the paper (q ≤ 0.05, log2 ratio ≤ -1)). Conditions: compound concentration: 200 uM; treatment time: 3 h.
Description: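 Competitive ABPP in HEK293T cell lysate. Lysates were treated with each chloroacetamide fragment at 200 µM for 3 h, then with Biotin-Ahx-Ub-VS (0.5 µM, 1 h), NeutrAvidin-enriched and analysed by diaPASEF LC-MS/MS. Protein LFQ was median-normalised; average log2 ratio is fragment/DMSO from an unpaired t-test (n=3 treated, n=44 DMSO). Hits: q ≤ 0.05, log2 ratio ≤ -1, unique peptides ≥ 2.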

Sequence of COPS5 (Q92905 whole entry, looked up, the tested form may be a part): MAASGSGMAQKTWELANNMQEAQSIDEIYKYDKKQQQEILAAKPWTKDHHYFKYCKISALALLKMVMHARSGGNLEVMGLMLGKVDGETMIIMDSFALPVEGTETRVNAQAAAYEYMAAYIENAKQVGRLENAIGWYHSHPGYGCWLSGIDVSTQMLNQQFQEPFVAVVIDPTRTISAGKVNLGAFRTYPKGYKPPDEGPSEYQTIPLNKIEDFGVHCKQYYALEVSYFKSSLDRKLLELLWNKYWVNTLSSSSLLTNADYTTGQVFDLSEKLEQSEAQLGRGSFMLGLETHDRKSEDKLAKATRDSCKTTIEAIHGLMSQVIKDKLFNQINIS

log2 ratio of Biotin-Ahx-Ub-VS probe labelling, inactive:
O=C(CCl)Nc1cc2c(cc1Cl)OCCO2 0.135, Cl.O=C(CCl)NCc1ccnc(Oc2ccccc2F)c1 0.031, CS(=O)(=O)c1ccc(CNC(=O)CCl)cc1 0.0587, Cc1cccc(C(CNC(=O)CCl)N2CCOCC2)c1.Cl (configuration not stated) 0.0369, O=C(CCl)N1CCN(C(=O)Nc2ccccc2)CC1 -0.0124, O=C(CCl)NCc1noc(C2CC2)n1 0.133, O=C(CCl)N[C@H]1CC[C@@H](CO)CC1 0.0798
